# Changes are numbered by the printed parent chain. Whole data set: some 5,800 sequences, median “enrichment r” near 0.68, cut for the highest 2% near 11. The full list was thinned out, with the highest values kept by preference.
# T1: UNK ZnF1-6 (called full-length) (human, UniProt Q9C0B0 30-357)
# T1 sequence: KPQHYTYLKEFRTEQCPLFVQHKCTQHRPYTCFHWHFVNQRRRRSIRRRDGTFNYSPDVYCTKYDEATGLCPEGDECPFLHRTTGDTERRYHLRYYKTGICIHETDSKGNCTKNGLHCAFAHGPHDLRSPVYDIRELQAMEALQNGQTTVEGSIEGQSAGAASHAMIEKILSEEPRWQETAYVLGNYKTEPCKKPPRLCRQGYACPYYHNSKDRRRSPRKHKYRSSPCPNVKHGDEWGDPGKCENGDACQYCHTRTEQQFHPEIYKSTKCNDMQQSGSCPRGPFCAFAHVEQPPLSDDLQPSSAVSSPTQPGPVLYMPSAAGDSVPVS
# B1: ENSG00000168615:stop:overlap|stop_codon|ENSG00000168615|stop_codon|NA|stop_codon (ssRNA)
# RNA: GGGAGUUCUACAGUCCGACGAUCCUGGCCAGAAUACCCAAAAUAAUUGGCAGAUGUCAAAUUUGGCUUUCUGUGUUUAUUACUAGAGCAUAAACAUUUCUAGUUUUGUUUGAGUGUUUUACAGUCCUUUUUGGCAGUUAGGUACAACAGAGGAUUGAGCAUCA
# B2: chr16:2708819:2708933:+|3pUTR|ENSG00000167977|unk|total|mutant (ssRNA)
# RNA: GGGAGUUCUACAGUCCGACGAUCCUCUCUGGGGAGCUGCUGGCCGCUCCGCGUUGUUUGAUUUUUGACCUUGACACCGCCGACCGGCUUGUGGUUUUUUUAAUUUAAAGAUAUUAAGACUUAAUUCACUAAAAUUUAUUCUAACAACAGAGGAUUGAGCAUCA
# B3: chr5:6669452:6669553:+|3pUTR|ENSG00000145545|unk|FALSE|unique (ssRNA)
# RNA: GGGAGUUCUACAGUCCGACGAUCCAUCUCAUCUGGAGUUUUUAAAUGCCAUUUGUUUCAGUUGUCUUUAACAACAUAAUAAAUAGACUUUGCCAUUUAACAAGGUAGCUCAAAUUCUUUUACUAAUUGUUACAUCGAAACAUUCAACAGAGGAUUGAGCAUCA
# B4: chr16:2708819:2708933:+|3pUTR|ENSG00000167977|unk|FALSE|unique (ssRNA)
# RNA: B2 RNA with C48U, C49A, C76U, C77A, C79U, C80A, C83U, C84A
# B5: chr2:216672738:216672882:-|3pUTR|ENSG00000115461|msi1|FALSE|unique (ssRNA)
# RNA: GGGAGUUCUACAGUCCGACGAUCUUCUCUUAGGCUUUUGUUUCUAUUUCAAACAUACUUUCUUGGUUUUCUAAUGGAGUAUAUAGUUUAGUCAUUUCACAGACUCUGGCCUCCUCUCCUGAAAUCCUUUUGGAUGGGGAAAGGCAACAGAGGAUUGAGCAUCA
# B6: chr2:96185838:96185916:-|3pUTR|ENSG00000084090|msi1_unk|FALSE|overlapping (ssRNA)
# RNA: GGGAGUUCUACAGUCCGACGAUCUGGGAGACUAAUCCUUUUAGAUAGUAGCUUUUUGAUGCUCAAAACAUCACAUUUAAAUUUAGUUUAAAAAUUUUUUAACUUUUGUGUCAAAUAGGAGUUGAGGAAUUGAGCAGGAUUCUACAACAGAGGAUUGAGCAUCA
# B7: chr10:98383567:98383797:-|three_prime_utr|ENSG00000119943|control|control|control (ssRNA)
# RNA: GGGAGUUCUACAGUCCGACGAUCCCACCCCUGAAUUCCAAGUGCUCCAUUGGAUCAGCUUCCCAGGAAGUUCAGCUUCGGGUUAGUACAUAAGGCCACCACAAUGCUCAAGAAAUUAUUUUAGAAAAAACGUACGAGUUACAUCAACAGAGGAUUGAGCAUCA
# B8: chr12:103777333:103777434:-|3pUTR|ENSG00000111696|msi1|total|mutant (ssRNA)
# RNA: GGGAGUUCUACAGUCCGACGAUCUCCUGAACAUUUACGGGCUAUGCAUUGGGAACUGCAGGGGCACAGUGAUGGGCAAAGAUCCGCUGCUUCCAGAAGGCUGAUUUCGUGGGCUCCACAAUGGUAAAACGCUGCUGUGAGUGGCAACAGAGGAUUGAGCAUCA
# B9: chr17:61865808:61865921:-|3pUTR|ENSG00000108506|unk|FALSE|unique (ssRNA)
# RNA: GGGAGUUCUACAGUCCGACGAUCUUCUAUGAGAAUGAGUUUGUAGCUGUUUCAAAUCAUGAAGUGCAUAGUAUCACAUGUGAUAGAAUAUUUAUAACUUUUUAUUAGAUGCUUAAUGUUCAAUUAAGUAAUUUUGAUGUGAAACAACAGAGGAUUGAGCAUCA
# B10: chr21:14371318:14371404:-|3pUTR|ENSG00000155304|msi1_unk|total|mutant (ssRNA)
# RNA: GGGAGUUCUACAGUCCGACGAUCUAUGAAUAACAAUCUGAAGUCUUUUCAUAAAAAAAAUUAAUAAACUUCCGUUGUACAUUCCGCCAGUGUUAUUUGAAGUAUGUAACUUUUAAAAUAUUAAGUGUCUUGUAUGAUCCGAAUCAACAGAGGAUUGAGCAUCA
# B11: chr10:121957106:121957207:-|3pUTR|ENSG00000107672|msi1|FALSE|bound_elsewhere (ssRNA)
# RNA: GGGAGUUCUACAGUCCGACGAUCUGUAUCGUACAUAUUGUAUGAUUCAACAUUUUUAAAGGCAGAUUGUUUUUAGUAAAAUGUAGCUUUUGAUAGUUAAUAAAUUUGUCAUGGUUGUCUUUGAUUAAAGGAAACUCACCGCCACAACAGAGGAUUGAGCAUCA
# B12: chr5:160402147:160402258:-|3pUTR|ENSG00000164609|unk|FALSE|unique (ssRNA)
# RNA: GGGAGUUCUACAGUCCGACGAUCAUGGUUUACAUUACCGUUUGUUUUCAUUGUGAUUGCCCCUAUGUAACAAUCAUGAAUAUUAGAUUUUUUAAAUUGUAGAAUAUCCUAAUAUUUAUAGCCAGCAGCUGUUACUUUGUUUGUCAACAGAGGAUUGAGCAUCA
# B13: chr14:100278170:100278208:+|3pUTR|ENSG00000100811|msi1_unk|FALSE|overlapping (ssRNA)
# RNA: GGGAGUUCUACAGUCCGACGAUCGCUAUCUUAAUUUUGGUUGUAUUCUUUGAUGUUAACACAUUUUGUAUAAUUGUAUCGUAUAGCUGUAUUGAAUCAUGUAGUAUCAAAUAUUAGAUGUGAUUUAAUAGUGUUAAUCAAUUUCAACAGAGGAUUGAGCAUCA
# B14: chr7:152122106:152122213:+|3pUTR|ENSG00000178234|unk|FALSE|unique (ssRNA)
# RNA: GGGAGUUCUACAGUCCGACGAUCAGUGGUUUUUAUCUGAUCAGGAACUUGUCAUGAUUUCCUUUCUUAGACUUCAUAGGAGAUAGUGCUUUAAAAAAAAAAAAAACUUCUAUUAUUUGUUUAGUAUGUUGUAAGUAGAUCAUUCAACAGAGGAUUGAGCAUCA
# B15: chr4:56502255:56502306:+|3pUTR|ENSG00000174780|msi1_unk|FALSE|overlapping (ssRNA)
# RNA: GGGAGUUCUACAGUCCGACGAUCAUUUCAGCUGGAGUCUGAAGAUACUUGUUUCUGUUCAAGUCCCACUUUAAAUUAUGUCUUAGGAGACUGAAAGUGGAAUCUUCUGAGCAUUCCUAAAUAUCUGCUUAGAAAUAUCAUGUGCAACAGAGGAUUGAGCAUCA
# B16: chr7:152122106:152122213:+|3pUTR|ENSG00000178234|unk|total|mutant (ssRNA)
# RNA: B14 RNA with U67C, A68C, U76C, A77C, U83C, A84C, U121C, A122C, U135C, A136C
# Molecular target: T1, UNK ZnF1-6 (called full-length)
# Assay: nsRBNS (natural sequence RNA bind-n-seq); RBNS binding buffer (assumed for nsRBNS): 25 mM Tris pH 7.5, 150 mM KCl, 3 mM MgCl2, 0.01% Triton X-100, 500 ug/ml BSA, 20 U/ml SUPERase-In, 4 C; UNK is unkempt and MSI1 is Musashi-1; names of the RNAs are library labels; protein concentration not given here; high values mean tight binding
row,Binder,binding signal [enrichment R]
1,B1,0.532
2,B2,2.05
3,B3,0.535
4,B4,14.8
5,B5,5.21
6,B6,27.5
7,B7,2.25
8,B8,0.856
9,B9,2.51
10,B10,0.702
11,B11,13.5
12,B12,5.04
13,B13,14.1
14,B14,35
15,B15,0.869
16,B16,0.949

# — publication PMC12136788
